Measured values from the supplement of paper PMC12297408.
Counter-ions that a name gives are not always drawn. About 40 (3%) of roughly 1,300 compounds showed activity. Shown is part of a subset that was picked to be rich in actives.

Test system: Plasmodium falciparum NF54/iGP1_RE9H ulg8 stage V gametocytes
Assay: gametocyte viability (luciferase signal relative to DMSO control) (% of DMSO control); higher = less gametocytocidal activity, active = 50 or less
Conditions: exposure time: 72 h
Outline: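 NF54/iGP1_RE9Hulg8 stage V gametocytes (day 12; ~2.5% gametocytemia, 3% hematocrit) in medium with 0.5% Albumax II were added to 96-well plates of nanolitre-spotted compounds (10 mM DMSO stocks), giving 10 µM or 1 µM, one well each. Plates were incubated 72 h at 37 °C. Then 90 µl was mixed with 10 µl D-luciferin (30 mg/ml) and luminescence was read on an IVIS Lumina II. Viability is relative to the mean of plate DMSO vehicle controls.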

SMILES	gametocyte viability (concentration: 1 µM)	gametocyte viability (concentration: 10 µM)
NNc1nncc2ccccc12 [Hydralazine hydrochloride]	94.8 (inactive)	12.8 (active)
COc1cccc(OC)c1C(=O)N[C@@H]1C(=O)N2[C@@H]1SC(C)(C)[C@@H]2C(=O)O [Methicillin sodium]	83.4 (inactive)	83.1 (inactive)
CCCCCNC(=N)N/N=C/c1c[nH]c2ccc(OC)cc12 [Tegaserod maleate]	88.4 (inactive)	6.12 (active)
Cc1ccccc1C(OCCN(C)C)c1ccccc1 (configuration not stated) [Orphenadrine hydrochloride]	84.4 (inactive)	87.5 (inactive)
CC#C[C@]1(O)CC[C@H]2[C@@H]3CCC4=CC(=O)CCC4=C3[C@@H](c3ccc(N(C)C)cc3)C[C@@]21C [Mifepristone]	83.1 (inactive)	83.2 (inactive)
Cc1cccc(Nc2ccccc2C(=O)O)c1C [Mefenamic acid]	94 (inactive)	94.6 (inactive)
CCCCCCC[N+](CC)(CC)CCCCc1ccc(Cl)cc1 [Clofilium tosylate]	97.3 (inactive)	47.8 (active)
CCC(C)(C)c1ccc(CC(C)CN2C[C@@H](C)O[C@@H](C)C2)cc1 (some centres not stated) [Amorolfine hydrochloride]	79.2 (inactive)	71.3 (inactive)
CCc1ccc(CCOc2ccc(CC3SC(=O)NC3=O)cc2)nc1 (configuration not stated) [Pioglitazone]	86 (inactive)	88.2 (inactive)
CN1CCN(CCCN2c3ccccc3Sc3ccc(S(=O)(=O)N(C)C)cc32)CC1 [Thioproperazine dimesylate]	81.7 (inactive)	52.8 (inactive)
Cc1c(C)c2c(c(C)c1O)CCC(C)(COc1ccc(CC3SC(=O)NC3=O)cc1)O2 (configuration not stated) [Troglitazone]	81.7 (inactive)	76.3 (inactive)
CN1CCC(=C2c3ccccc3CC(=O)c3sccc32)CC1 [Ketotifen fumarate]	79.5 (inactive)	84.2 (inactive)
COc1ccc(CCN(C)CCCC(C#N)(c2ccc(OC)c(OC)c2)C(C)C)cc1OC (configuration not stated) [Verapamil hydrochloride]	91.8 (inactive)	99.3 (inactive)
CCOC(=O)C1=C[C@]2(CC)CCCN3CCc4c(n1c1ccccc41)[C@@H]32 [Vinpocetine]	86.2 (inactive)	87.6 (inactive)
O=C(O)c1ccccc1C(=O)Nc1ccc(S(=O)(=O)Nc2nccs2)cc1 [Phthalylsulfathiazole]	82.3 (inactive)	85.4 (inactive)
CCN(CC)CCNC(C(=O)OCCC(C)C)c1ccccc1 (configuration not stated) [Camylofine chlorhydrate]	79.9 (inactive)	85.5 (inactive)
CCC(=O)[C@@]1(C)[C@H](C)C[C@H]2[C@@H]3CCC4=CC(=O)C=C[C@]4(C)[C@H]3[C@@H](O)C[C@@]21C [Rimexolone]	89.4 (inactive)	85.3 (inactive)
CN1CCCN=C1/C=C/c1cccc(O)c1 [Oxantel pamoate]	80.4 (inactive)	87.7 (inactive)
Clc1ccccc1CN1CCc2sccc2C1 [Ticlopidine hydrochloride]	96 (inactive)	93.2 (inactive)

SMILES	gametocyte viability (concentration: 1 µM)	gametocyte viability (concentration: 10 µM)
COc1ccccc1N1CCN(CCCNc2cc(=O)n(C)c(=O)n2C)CC1 [Urapidil hydrochloride]	75.6 (inactive)	48.5 (active)
C=CC1=C(C(=O)O)N2C(=O)[C@@H](NC(=O)/C(=N\O)c3csc(N)n3)[C@H]2SC1 [Cefdinir]	80.8 (inactive)	83.8 (inactive)
CC(C)CN(C[C@@H](O)[C@H](Cc1ccccc1)NC(=O)O[C@H]1CO[C@H]2OCC[C@H]21)S(=O)(=O)c1ccc(N)cc1 [Darunavir]	82.6 (inactive)	81.5 (inactive)
CCOC(=O)[C@H](CCc1ccccc1)N[C@@H](C)C(=O)N1Cc2ccccc2C[C@H]1C(=O)O [Quinapril HCl]	98.4 (inactive)	98.4 (inactive)
CC1=C(/C=C/C(C)=C/C=C/C(C)=C/C(=O)O)C(C)(C)CCC1 [Retinoic acid]	82.1 (inactive)	64 (inactive)
CCC1=C(C)CN(C(=O)NCCc2ccc(S(=O)(=O)NC(=O)N[C@H]3CC[C@H](C)CC3)cc2)C1=O [Glimepiride]	97.7 (inactive)	101 (inactive)
O=C(N/N=C/c1ccc([N+](=O)[O-])o1)c1ccc(O)cc1 [Nifuroxazide]	95.9 (inactive)	30.6 (active)
Cc1c(C)c2c(c(C)c1O)CCC(C)(C(=O)O)O2 (stereo not drawn) [Trolox]	88.2 (inactive)	87.5 (inactive)
c1ccc(CNc2ncnc3nc[nH]c23)cc1 [Aminopurine, 6-benzyl]	69.7 (inactive)	43.9 (active)
Cc1cc(N)c2ccccc2[n+]1CCCCCCCCCC[n+]1c(C)cc(N)c2ccccc21 [Dequalinium dichloride]	83.5 (inactive)	36.1 (active)
O=C1CC2(CCCC2)CC(=O)N1CCCCN1CCN(c2ncccn2)CC1 [Buspirone hydrochloride]	83.9 (inactive)	65.7 (inactive)
Clc1ccc(Nc2nnc(Cc3ccncc3)c3ccccc23)cc1 [Vatalanib]	89.2 (inactive)	69.1 (inactive)
CCOC(=O)O[C@]1(C(=O)OCCl)CC[C@H]2[C@@H]3CCC4=CC(=O)C=C[C@]4(C)[C@H]3[C@@H](O)C[C@@]21C [Loteprednol etabonate]	88.2 (inactive)	85 (inactive)
C[C@]12CC[C@@H]3c4ccc(O)cc4CC[C@H]3[C@@H]1C[C@@H](O)[C@@H]2O [Estriol]	94.6 (inactive)	92.2 (inactive)
CCCOc1ccc(C(=O)OCCN(CC)CC)cc1N [Proparacaine hydrochloride]	98.5 (inactive)	105 (inactive)
CC(=O)OCC(=O)[C@@]1(O)CC[C@H]2[C@@H]3CCC4=CC(=O)CC[C@]4(C)[C@@]3(F)[C@@H](O)C[C@@]21C [Fludrocortisone acetate]	79.5 (inactive)	75.8 (inactive)
COc1ccccc1N1CCN(CC(O)COc2cccc3ccccc23)CC1 (configuration not stated) [Naftopidil dihydrochloride]	90.8 (inactive)	83.2 (inactive)
COc1ccccc1N1CCN(CCCCNC(=O)c2ccc3ccccc3c2)CC1	82.8 (inactive)	73.7 (inactive)
CCCc1nc2c(C)cc(-c3nc4ccccc4n3C)cc2n1Cc1ccc(-c2ccccc2C(=O)O)cc1 [Telmisartan]	80 (inactive)	88.2 (inactive)

SMILES	gametocyte viability (concentration: 1 µM)	gametocyte viability (concentration: 10 µM)
OCCN1CCN(CCCN2c3ccccc3Sc3ccc(C(F)(F)F)cc32)CC1 [Fluphenazine dihydrochloride]	89.1 (inactive)	68.1 (inactive)
S=c1[nH]cnc2nc[nH]c12 [Mercaptopurine]	82.1 (inactive)	84.9 (inactive)
Cc1ccc(S(=O)(=O)NC(=O)NN2CC3CCCC3C2)cc1 (configuration not stated) [Gliclazide]	91.8 (inactive)	88.7 (inactive)
CCCCNc1c(C(=O)OCC)c(C)nc2c1cnn2CC [Tracazolate hydrochloride]	88.5 (inactive)	76.3 (inactive)
N=C(N)NC(=N)NCCc1ccccc1 [Phenformin hydrochloride]	83.8 (inactive)	83.6 (inactive)
COc1cccc2c1C(=O)c1c(O)c3c(c(O)c1C2=O)C[C@@](O)(C(C)=O)C[C@@H]3O[C@H]1C[C@H](N)[C@H](O)[C@H](C)O1 [Daunorubicin hydrochloride]	69.8 (inactive)	7.37 (active)
NC(=O)N/N=C/c1ccc([N+](=O)[O-])o1 [Nitrofural]	90.1 (inactive)	89.1 (inactive)
C=CC(N)CCC(=O)O (configuration not stated) [Vigabatrin]	84.9 (inactive)	90.6 (inactive)
NC(=O)C(c1ccccc1)(c1ccccc1)[C@@H]1CCN(CCc2ccc3c(c2)CCO3)C1 [Darifenacin hydrobromide]	81.7 (inactive)	84.2 (inactive)
C=C(CC)C(=O)c1ccc(OCC(=O)O)c(Cl)c1Cl [Ethacrynic acid]	90.4 (inactive)	92.5 (inactive)
N/C(=N\C(=O)c1nc(Cl)c(N)nc1N)NCc1ccccc1 [Benzamil hydrochloride]	88.7 (inactive)	81.1 (inactive)
CCCNCC(O)COc1ccccc1C(=O)CCc1ccccc1 (configuration not stated) [Propafenone hydrochloride]	81.6 (inactive)	75.7 (inactive)
CCOC(=O)N1CCC(=C2c3ccc(Cl)cc3CCc3cccnc32)CC1 [Loratadine]	86 (inactive)	87.7 (inactive)
Cc1c(Cl)cccc1Nc1ccccc1C(=O)O [Tolfenamic acid]	83.6 (inactive)	90.8 (inactive)
C[C@@H](O[C@H]1OCCN(Cc2n[nH]c(=O)[nH]2)[C@H]1c1ccc(F)cc1)c1cc(C(F)(F)F)cc(C(F)(F)F)c1 [Aprepitant]	87.7 (inactive)	75.4 (inactive)
CC(=O)c1ccc2c(c1)N(CCCN1CCC(CCO)CC1)c1ccccc1S2 [Piperacetazine]	79.4 (inactive)	80.8 (inactive)
CCN[C@H]1C[C@H](C)S(=O)(=O)c2sc(S(N)(=O)=O)cc21 [Dorzolamide hydrochloride]	80.2 (inactive)	87.2 (inactive)
CSc1ccc2c(c1)N(CCC1CCCCN1C)c1ccccc1S2 (configuration not stated) [Thioridazine hydrochloride]	87.7 (inactive)	30.1 (active)
